From PubChem BioAssay (Tox21)
Inconclusive results are not listed. Entries that show only a call come without a potency. Activity calls are given as the source filed them. The call rests on the fitted dose curve.

molecular target: Thyrotropin receptor (Homo sapiens) (UniProt P16473); assay: qHTS assay to identify small molecule antagonists of the thyroid stimulating hormone receptor (TSHR) signaling pathway (AID 1259385); settings: TSHR-HEK293 cAMP HTRF, TSH-stimulated antagonist mode; series mostly up to 92.4 µM; further: nearly all actives have a fitted effect of over 20% in size
Sequence (P16473 whole entry, looked up): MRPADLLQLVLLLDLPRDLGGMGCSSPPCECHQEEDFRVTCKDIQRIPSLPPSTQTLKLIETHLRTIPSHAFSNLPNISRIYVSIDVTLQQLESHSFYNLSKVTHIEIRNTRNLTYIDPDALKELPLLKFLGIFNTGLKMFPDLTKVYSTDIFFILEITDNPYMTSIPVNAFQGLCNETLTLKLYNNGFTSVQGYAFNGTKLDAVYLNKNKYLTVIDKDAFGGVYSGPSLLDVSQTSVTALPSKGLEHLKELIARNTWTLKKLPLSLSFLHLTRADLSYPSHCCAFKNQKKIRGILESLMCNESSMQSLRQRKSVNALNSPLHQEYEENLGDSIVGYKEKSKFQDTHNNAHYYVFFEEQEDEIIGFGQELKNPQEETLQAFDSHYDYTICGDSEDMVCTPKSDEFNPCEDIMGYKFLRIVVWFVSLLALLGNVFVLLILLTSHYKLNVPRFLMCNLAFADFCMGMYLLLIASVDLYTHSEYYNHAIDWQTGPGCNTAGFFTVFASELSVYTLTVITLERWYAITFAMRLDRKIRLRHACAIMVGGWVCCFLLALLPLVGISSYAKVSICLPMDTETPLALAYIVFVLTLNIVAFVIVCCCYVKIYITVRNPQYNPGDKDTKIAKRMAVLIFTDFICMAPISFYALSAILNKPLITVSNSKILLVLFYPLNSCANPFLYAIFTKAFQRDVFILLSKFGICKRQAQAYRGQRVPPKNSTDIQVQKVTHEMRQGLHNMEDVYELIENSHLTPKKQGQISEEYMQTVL
From the text: U.S. Tox21 Program National Center for Advancing Translational Sciences [NCATS] NIH Chemical Genomics Center [NCGC] U.S. Environmental Protection Agency [EPA] National Institutes of Environmental Health Sciences [NIEHS] National Toxicology Program [NTP] U.S. Food and Drug Administration [FDA] Tox21 Assay Overview: TSHR is the receptor for thyrotropin (thyroid stimulating hormone or TSH), a member of the glycoprotein hormone family. TSH is released by the anterior pituitary gland and is the main regulator of thyroid gland growth and development. Upon binding circulating thyrotropin, a G-protein signal cascade activates adenylyl cyclase and […] cAMP concentration is increased. cAMP is a key second messenger involved extensively in cellular signal transduction pathways associated with the majority of G-protein coupled receptors (GPCRs). The activation of these GPCRs by neurotransmitters, lipids, nucleotides, peptides and hormones results in the activation or the inhibition of plasma membrane-bound adenylate cyclase through heterotrimeric G-proteins. A cell-based TSHR assay can be used to screen chemical compounds that modulate TSHR either in agonist or antagonist mode.
Tox21 Assay Protocol Summary: TSHR-Hek293 cells were dispensed at 800 cells/4uL/well in 1536-well white plates using a Multidrop dispenser. After the assay plates were incubated at a 37C/5% CO2 incubator for 18 hrs, 23 nL of compounds dissolved in DMSO, positive controls or DMSO only was transferred to the assay plate by a pin tool, followed by 1 ul medium containing Ro20-1724. For the antagonist mode screening, 1 uL of TSH was added on the top of the cell/compound mixtures to achieve a final agonist concentration of 1.5 ng/mL. After 30 min of incubation at room temperature, 2.5 ul/well of cAMP-d2 and 2.5 ul/well of anti-cAMP-cryptate were added respectively into the assay plates using a Flying Reagent Dispenser. The plates were incubated at room temperature for 1 hr. The fluorescence intensity in the plates was measured using an Envision plate reader. Each test compound was measured at 15 concentrations and in triplicates.
Potency means the concentration at half of the fitted maximal effect.

| SMILES | Potency | activity change, negative = inhibition |
| --- | --- | --- |
| CCCCC(CC)COC(=O)CCCCC(=O)OCc1ccccc1 (stereo not given) | inactive |  |
| CCC(COC(=O)CCS)(COC(=O)CCS)COC(=O)CCS | inactive |  |
| CN(C)CCN1CCN(c2cccc(Cl)c2)C1=O | inactive |  |
| CCCCOC(=O)CC | inactive |  |
| C=Cc1ccccc1C=C | inactive |  |
| CCCCCCCCCCCCOCCOCCOCCOCCOCCOCCOCCOCCOCCO | inactive |  |
| COCCOc1cc2cc(C(=O)NC3CCN(C(C)C)CC3)n(CC(=O)Nc3ccc(Cl)cn3)c2cn1 | inactive |  |
| CCCCCCCCCCCCCCCC[N+](C)(C)CC | inactive |  |
| C[C@H]1NCc2cc(-c3ccc4c(=O)c(C(=O)O)cn(C5CC5)c4c3OC(F)F)ccc21 |  | 6.84% [at 19 µM] (inactive) |
| CCO[Si](OCC)(OCC)OCC | inactive |  |
| c1ccsc1 | inactive |  |
| S=C([S-])NCCNC(=S)[S-].S=C([S-])NCCNC(=S)[S-].[Mn+2].[Zn+2] | inactive |  |
| CC(C(=O)O)c1ccc2c(c1)[nH]c1ccc(Cl)cc12 (stereo not given) | inactive |  |
| O=C(Nc1ccc2c(O)c(N=Nc3ccc(N=Nc4ccc(S(=O)(=O)O)cc4)cc3)c(S(=O)(=O)O)cc2c1)c1ccccc1 | inactive |  |
| O=C(O)CN(CCN(CC(=O)O)CC(=O)O)CC(=O)O |  | 1.34% [at 3.27 µM] (inactive) |
| C#C[C@]1(OC(C)=O)CC[C@H]2[C@@H]3CCC4=C/C(=N/O)CC[C@@H]4[C@H]3CC[C@@]21CC | 422 nM (active) |  |
| COc1cccc(OC)c1C(=O)O | inactive |  |
| CC(CO)Oc1ccccc1 (stereo not given) | inactive |  |
| CCc1cccc(CC)c1NC(=O)CN(CC(=O)O)CC(=O)O | inactive |  |
| CC(C)Cn1cnc2c(N)nc3ccccc3c21 |  | 2.37% [at 19 µM] (inactive) |

| SMILES | Potency | activity change, negative = inhibition |
| --- | --- | --- |
| Cc1ccc(-c2ccccc2)cc1 | inactive |  |
| CC1(C)CCC[C@]2(C)[C@H]3CC(=O)O[C@]3(C)CC[C@@H]12 | inactive |  |
| C=C(CC)C(=O)c1ccc(OCC(=O)O)c(Cl)c1Cl | inactive |  |
| CCC(C)[O-].CCC(C)[O-].CCOC(=O)/C=C(/C)[O-].[Al+3] | inactive |  |
| CCCC(=O)OCOC(=O)C1=C(C)NC(C)=C(C(=O)OC)C1c1cccc(Cl)c1Cl (stereo not given) | inactive |  |
| CC1=Nc2ccccc2C1(C)C | inactive |  |
| C1CCC(SSC2CCCCC2)CC1 | inactive |  |
| Cc1ccc(C(C)C)cc2c(C)ccc1-2 | inactive |  |
| Cc1cc(-c2ccc(N=Nc3cc(S(=O)(=O)O)c4ccccc4c3N)c(C)c2)ccc1N=Nc1cc(S(=O)(=O)O)c2ccccc2c1N | inactive |  |
| C=C(C)C(=O)OCCCCCCCCCC | inactive |  |
| CCOC(=O)NNc1ccc(N(CC)CC(C)O)nn1 (stereo not given) | inactive |  |
| Cc1cccc(C(=O)O)c1O | inactive |  |
| OC[C@H]1O[C@H](O[C@H]2O[C@H](CO)[C@@H](O)[C@H](O)[C@H]2O)[C@H](O)[C@@H](O)[C@@H]1O | inactive |  |
| CCCCCCOC(=O)C(C)CC (stereo not given) | inactive |  |
| O=C1OC2(c3ccc(O)cc3Oc3cc(O)ccc32)c2ccc(N=C=S)cc21 | inactive |  |
| Cc1c(F)c(N2CCNC(C)C2)cc2c1c(=O)c(C(=O)O)cn2C1CC1 (stereo not given) | inactive |  |
| O=C1CCCCCCCCCCCCCCCO1 | inactive |  |
| CCC(C)n1ncn(-c2ccc(N3CCN(c4ccc(OC[C@H]5CO[C@](Cn6cncn6)(c6ccc(Cl)cc6Cl)O5)cc4)CC3)cc2)c1=O (stereo not given in full) | inactive |  |
| COc1cc(C)ccc1O | inactive |  |
| CC(C)OC(=O)C(O)(CC(=O)O)CC(=O)O | inactive |  |
